# Data reported in PubChem BioAssay AID504452 (The Scripps Research Institute Molecular Screening Center, 2011).
# Active and inactive are the calls of the source. Rule as the data show it: active = activation above about 85%; inactive = the rest.
# Target: Peroxisome proliferator-activated receptor gamma (Homo sapiens) (UniProt P37231)
# Assay: partial agonism at human PPARgamma receptor – cell-based, luciferase reporter, luminescence, primary screen (AID 504452);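 also: Cos-1 cells carrying PPARgamma and a response element luciferase reporter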
# Conditions: cell-based PPARg luciferase reporter, at 5 µM, stronger effect = higher value; activation (% of full agonist control): measured here: relative to full agonist control
# Sequence of Peroxisome proliferator-activated receptor gamma (Homo sapiens) (P37231 whole entry, looked up): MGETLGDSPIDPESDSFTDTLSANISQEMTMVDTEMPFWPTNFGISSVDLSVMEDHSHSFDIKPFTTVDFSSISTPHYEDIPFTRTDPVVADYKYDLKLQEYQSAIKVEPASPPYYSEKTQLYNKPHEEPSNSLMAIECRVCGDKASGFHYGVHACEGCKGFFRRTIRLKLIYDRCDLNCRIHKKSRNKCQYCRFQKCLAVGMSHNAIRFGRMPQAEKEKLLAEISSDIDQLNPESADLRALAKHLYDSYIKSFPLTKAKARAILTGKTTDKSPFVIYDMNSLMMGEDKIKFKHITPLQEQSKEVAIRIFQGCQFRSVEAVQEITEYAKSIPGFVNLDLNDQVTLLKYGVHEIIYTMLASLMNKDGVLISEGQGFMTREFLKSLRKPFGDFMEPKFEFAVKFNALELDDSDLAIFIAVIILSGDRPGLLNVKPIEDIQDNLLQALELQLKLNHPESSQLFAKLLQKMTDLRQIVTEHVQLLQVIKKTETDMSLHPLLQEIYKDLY
SMILES,activation (% of full agonist control) [%],activation (% of partial agonist control)
O=C(O)COc1ccccc1/C=C1\C(=O)NC(=O)N(CCC2=CCCCC2)C1=O,33.7,74.6% (inactive)
CC(=O)Nc1cc(C(=O)N2CCC3(CC2)OCCO3)ccc1Sc1ccc(F)cc1,37.4,82.7% (inactive)
